# Measured values taken from PubChem BioAssay AID1508600 (Functional Genomics Laboratory (NCATS/FGL), 2020).
# Hit rate of the full screen: of about 53,000 sequences, about 3,700 (7%) were called active. Shown is part of a subset that was picked to be rich in actives. A number with no mark means an inactive call.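 Rule for the calls: active = gene knockdowns whose robust z-score for IL-1 alpha signal is at least 2 or at most -2, so actives lie on both sides; inactive = the rest.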
# Experiment: Components of the Cytosolic LPS Sensing Pathway: Gene Identification via Genome-wide siRNA Screen;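 note: robust z of the log signal after scaling to non-targeting control siRNA wells of the plate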
# Conditions: RAW264.7 macrophages, IL-1a HTRF, actives lie on both sides, screened at 100 nM (by protocol), cells primed 5 h with Pam3CSK4 first
# Outline: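 Knockdown: 100 nM siRNA, 48h, RAW264.7. Stimulation: Pam3CSK4 5 h, then LipidA via TransIT-TKO 24 h. Output: supernatant IL-1a HTRF, negative-control-normalized, log robust z-score; viability by CellTiter-Glo.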
row,Sequence,z-score
1,AAACUAGGGUCGAUUUCACTT against Hmgn3,0.704
2,GCACCUGACAGAUACUUCCTT against Ints4,-2.1 (active)
3,GGGCCUUCAAAACGAGAAGTT against Cyp4f39,0.339
4,GGUCAAUGAACCAUCCCACTT against Padi6,-0.983
5,GGCAAAAUGAUCUGCUUUCTT against Trim69,-0.125
6,GCCUACAGGAGUGAGAUAATT against Arhgap33os,-1.36
7,CCAUCUAGUGCUGUAUUUCTT against Rnf215,0.67
8,UCUCCUUCCUAACUUCAACTT against Tmem252,0.747
9,GGCAGACUGCUGACAUAUGTT against Cd37,-2.44 (active)
10,GGCAGAGACCUCAAAACCATT against Selplg,-2.33 (active)
11,GGCCUUGCUUUCAUAAAGUTT against Mrpl49,0.348
12,CGUCAAUGAAUUCGACUCUTT against Pnlip,0.348
13,GGAGGGAAGCGAGAGUUUUTT against Emilin2,2.25 (active)
14,ACUAGACUGAACUACCUGATT against Aim2,0.137
15,CCACAAAGAAUGCAUUACUTT against Eml3,-0.912
16,GGACCAUGCUCCCUACUUATT against Prss37,0.386
17,GGACAGCAAGACCAACCUATT against Elavl2,-1.87
18,GGAGACCAAAAAGAAAUAATT against Cmas,0.622
19,GAGCAUCUGUGUAGAAGUGTT against Thrsp,0.786
20,GGUGCAAUCAGGUAUUUCATT against Olfr917,-2.26 (active)
21,GGUUUACAAGAGUUACAGUTT against Brpf1,0.493
22,GCCCUUAGAGAGAAUUUAUTT against Lmo2,0.63

row,Sequence,z-score
1,GGAAAGAGGGUUUAUUUUGTT against 4930556L07Rik,0.919
2,GCGAUUUAUUGCCAAGCCCTT against Cers5,0.596
3,GGGUAUAGAAUGAUUAUGGTT against Ly6g2,-2.39 (active)
4,GCCGAUGAUGAGAAACGACTT against Cd2,-0.279
5,CCAAGUUUUUAUGCAGAUATT against Pip5k1b,1.6
6,GGCUAAUCACCAAUUUCUUTT against Derl2,-1.19
7,GCAAAACCUAACUAUGUUUTT against Mterf3,-0.879
8,GCCUUUAUAGUCUUAAGCATT against Ndc1,-0.209
9,CAUAUUCCUUGCAUUACAATT against Taok3,0.929
10,CGAUUGCUCUUAACCCUUGTT against Zfp597,-0.233
11,GGAGGACAUGGACACAGUCTT against Slc39a7,-0.805
12,GGGCAUGUUUAACGACAUUTT against Csf2ra,1.49
13,GCUUACCUGCUGUCUUAAUTT against F630003A18Rik,0.42
14,GGUCAUUCAGCUGGAAGAUTT against Zfp143,-1.07
15,GCUAAAAGGCUACGGGAGUTT against Bhlhe23,-0.266
16,GCCAAACAUUGGUGGACAUTT against H2-D1,0.835
17,GGAGCUGUGCAAGAGGAAATT against Wnt16,1.01
18,GGACAAUGCUAAUGAGACCTT against Gcsam,-0.176
19,GGGUUUCAGUCUUCUUAUCTT against Olfr556,-0.891
20,GGAGAAAUCCCUUCACGGUTT against Mas1,0.449
21,GGGCUUGAAAUUGAAAUGUTT against Ccl9,-1.09
22,GCACUUCCCUCCCUAUGCATT against Cep20,-2.11 (active)

row,Sequence,z-score
1,GCUCAGUCAUGUGACCGCATT against Fbxl18,2.93 (active)
2,CCCUAACAAACCCUAUUAUTT against Kdm6b,-1.49
3,GGACAAGAACCUGAAGCGGTT against Cdk5r1,-0.355
4,GCCAUUACCCGGUAUAUGATT against Sesn1,-1.96
5,GCCAAUGAGAGUAGGAAAGTT against Elovl3,1.43
6,GGAAGGUUGUAAGUUUAAATT against Krtap14,2.12 (active)
7,GCCCACACUUGCUAAUGAATT against Ppp1r26,0.468
8,GCAAGUGCGGAAGAAAGGATT against Afap1l2,0.0285
9,GGUUAAGUGUGUUAAGUUCTT against Cipc,1.48
10,GCGAUUCUGUAAAGAGCGCTT against Nme1,1.9
11,GGAACUGGGAGACCUAUAATT against Angptl2,-2.01 (active)
12,GGCCUUUAAGAGUUUCCAUTT against A230052G05Rik,2.1 (active)
13,GGUAUGCACUCACACCAGATT against Mus81,0.73
14,CCCGUUGCUUUAGAGCUCUTT against Dph2,0.912
15,GGAAGAUCUGAAGUCAAUCTT against Mvk,-1.08
16,GGAGAAAUGUUGUUGUCUUTT against Kcng3,-0.327
17,GGAGGGAUCUAAGGAACAGTT against Fgf8,0.263
18,GCCAGAUCCCUGGAAUGUATT against Ece2,-0.632
19,GCAGAAGAAGAAGGGUUCCTT against Emx1,3.59 (active)
20,GGACACUAUCCGUGCAUCUTT against Tsg101,-1.13
21,GGCGAUUAUGGAAAAAUGUTT against Osbpl11,-0.431
22,GCUAGAAGCUUUCUAUUCUTT against Hsph1,1.68

row,Sequence,z-score
1,GGACCGCUACUAUUCAGGATT against Myh10,0.93
2,GGUUAUUCUGGCUAUGGGCTT against Taf15,-2.22 (active)
3,GGAGCAACAACUUAAAUGUTT against Slc16a4,1.18
4,GGGAUCUUUUACUCAUACUTT against Olfr862,-1.95
5,GGUAUAGUAGUGGAAGAUUTT against Uso1,0.341
6,GGUUAAACUUGGUGAAUUATT against Kcnj16,0.901
7,CGGUUUUGUCAAAGCCCUGTT against Junb,0.322
8,GGCUGAGAAACUGGAUGAATT against Rem1,-0.143
9,GGAGACAUUGCUAUAUAUGTT against Hmgcs1,-0.207
10,GGAGUUUCUGGAAUGCAGGTT against Sec22c,0.741
11,GGUGUCAUCCCUGAAAGAGTT against Tert,0.0314
12,GGGCUAUGCCUACUACACUTT against Fn3k,0.976
13,CCUUUCAAGGAGAUAUAAUTT against Gcm2,0.65
14,GCACCUUCAGCUAUCUAACTT against Nepn,0.478
15,GGCUUACCUACAACAAGUUTT against Ccnt1,-2.07 (active)
16,GGACCAUCCCUGCUUAAUGTT against Brat1,-2.09 (active)
17,GCAGAUAUUUUUGUAAGCATT against Csmd1,-0.644
18,GGGACCAGAUAGAAAUUAUTT against Arhgef25,0.414
19,GUGUUCAGGAAGCUGGCAGTT against Klra19,1.98
20,GCGAUGCACUGUGUAAACUTT against Ccr6,0.772
21,GGAAUAUCGGACUUUUUCATT against Mis18bp1,0.635
22,GGGCAUUGAAGCAAAUAUATT against Tmprss15,0.323

row,Sequence,z-score
1,GGUUUGAUUAUACCUAUCATT against Tenm2,-0.337
2,GUACCUGAAUUGCUACCGATT against Ly6g5c,0.8
3,GUUCGCUGAACACGUCUUCTT against Hpcal1,0.549
4,GCGAGAUUCUUAAAGAAAUTT against Brdt,0.645
5,GGAGCUCUCAUCCUACUAUTT against Eif4ebp3,-0.0855
6,GCUACCCAUGAGCUUUCGATT against S100a3,0.495
7,GGACCUCCCACAGUGUUAUTT against Enpp2,-0.574
8,GCCCAAGACGAAAAGAUACTT against Mrpl9,0.662
9,GGAGACUAUCCUCAUUAUUTT against Smarca4,0.36
10,GCAAGACUGAAAAUCCUGATT against Timm8a2,-1.2
11,GGUUCAGACACCACUUCAGTT against Bgn,2.56 (active)
12,GGAAAUAAACCACCUCUUCTT against Olfr437,2.36 (active)
13,GGAUUCAAGUUCUCACCGATT against Serpina6,-0.462
14,GCACUAGCAGGAUUCAUUGTT against Gabrb2,-1.25
15,GGGAGAGUAAUGUGGACAUTT against Slc37a2,3.86 (active)
16,CCCAAAAGUUUUUACAGCUTT against Ttpa,0.0745
17,GCUAUUAGGAAAUGAAAGATT against Ncald,0.384
18,GGUGUUGUGGAAUAUUUAATT against Cnot6l,1.23
19,GGUUCCAUGUUCAGAAUUUTT against Alg9,2.04 (active)
